Assay results taken from PubChem BioAssay AID485367 (National Center for Advancing Translational Sciences (NCATS), 2010).
Out of some 330,000 compounds screened, about 560 (0.17%) were called active. Inconclusive results (about 1%) are left out. The sample holds actives, similar compounds and a random draw of the others, so the mix is not that of the screen. Unmarked numbers belong to inactive results. Calls follow the shape of the dose curve; as a rule, active = well fitted inhibition curve with a large enough effect; inconclusive = small, poorly fitted or top-dose-only effect, or effect the other way; inactive = flat fitted curve, though single readings scatter.

Target: ATP-dependent 6-phosphofructokinase (Trypanosoma brucei brucei) (UniProt O15648)
Assay: qHTS Assay to Find Inhibitors of T. brucei phosphofructokinase; also: nearly all actives have a fitted effect of over 60% in size
Details: T. brucei PFK, ADP-Glo luminescence; series mostly up to 57.5 µM; activity, negative = inhibition: at the top concentration
Excerpt: NIH Molecular Libraries Probe Production Network [MLPCN] NIH Chemical Genomics Center [NCGC] Grant: 1 R03 MH092153-01 PI Name: Malcolm Walkinshaw, University of Edinburgh NCGC Assay Overview: Various species of the protozoan family Trypanosomatidae are responsible for a range of serious human diseases in tropical and subtropical areas of the world. […] Many of the disorders caused by trypanosomatids are fatal if left untreated, but most currently used drugs are inefficient and toxic. […] Oxidative metabolism involving the mitochondrial tricarboxylic acid cycle and oxidative phosphorylation are repressed in these parasites, and recent RNA interference (RNAi) experiments have shown that even partial depletion of certain individual glycolytic enzymes can lead to the death of cultured parasites. One such glycolytic enzyme, phosphofructokinase (PFK), catalyzes the formation of fructose-1,6-bisphosphate (F1,6BP) and ADP from fructose-6-phosphate (F6P) and ATP, and in many metabolic circumstances makes an important contribution to the control of flux through the glycolytic pathway. As a specific glycolytic target, PFK is particularly attractive as it catalyzes the first irreversible step in glycolysis, and structural and kinetic studies have shown very substantial and essential differences from corresponding host enzymes, allowing for the discovery of parasite-selective inhibitors. The goal of this screen is to find small-molecule inhibitors of T. brucei PFK using a biochemical assay that measures PFK activity as a function of ADP production. A luminescence-based assay for T. brucei PFK activity has been developed which uses luciferase to detect production of ADP. Traditional luciferase-based nucleotide detection reagents rely on ATP production as a direct substrate for the luciferase reaction; however, PFK catalyzes the transfer of a phosphate from ATP to F6P, resulting in the net depletion of ATP. To directly measure the ADP product of the PFK reaction, we used the ADP-Glo detection kit (Promega), which utilizes two separate reactions to 1) deplete all remaining uncatalyzed ATP and 2) convert all remaining ADP to ATP, which is then detected through a traditional luciferase-coupled reaction. Compounds were screened as a concentration-titration series that ranged from 57 uM to 0.7 nM.
NCGC Assay Protocol Summary: NCGC Assay Protocol Summary: Substrate buffer was dispensed into white, solid 1536-well plates at 3uL/well in 0.1M triethanolamine (TEA) buffer, pH 8.0, containing final concentrations of 5 mM MgCl2, 0.01% Tween20, 0.5 mM fructose-6-phosphate (F6P) and 0.1mM ATP. Then, 23 nL of compounds or DMSO were delivered to each well using a pin tool. One uL T. brucei PFK (0.1M TEA, 0.01% Tween20, 0.1% bovine serum albumin (BSA) and 1.25nM PFK, final concentrations) was then dispensed, and plates were incubated at room temperature for 45 min. The luminescent detection reagent, ADP-Glo (Promega), was then added in two steps: the first reagent, ADP-Glo (which converts remaining uncatalyzed ATP), was added at 2.5uL/well and incubated for ten minutes at room temperature, and the second component, Kinase Detection reagent (which converts ADP to ATP as a substrate for luciferase-based luminescence), was added immediately after at 5uL/well, followed by one final ten minute room temperature incubation. The plates were measured on a ViewLux plate reader for luminescent signal using a clear filter with a one second exposure. The %Activity was determined from the corrected luminescence values. As no specific T. brucei PFK inhibitors have been identified in the literature, 1x (1.25nM) and 0x PFK enzyme controls (untreated) were included to normalize %Activity of identified inhibitors; 0x enzyme values corresponded to 100%Activity (full inhibition), while 1x PFK enzyme values were used to normalize 0%Activity (no inhibition). Concentration-response curves were fitted to the signals arising from the resulting luminescence. […]
Potency is read from the fitted curve at half-maximal effect.

ATP-dependent 6-phosphofructokinase (Trypanosoma brucei brucei), sequence (O15648 whole entry, looked up): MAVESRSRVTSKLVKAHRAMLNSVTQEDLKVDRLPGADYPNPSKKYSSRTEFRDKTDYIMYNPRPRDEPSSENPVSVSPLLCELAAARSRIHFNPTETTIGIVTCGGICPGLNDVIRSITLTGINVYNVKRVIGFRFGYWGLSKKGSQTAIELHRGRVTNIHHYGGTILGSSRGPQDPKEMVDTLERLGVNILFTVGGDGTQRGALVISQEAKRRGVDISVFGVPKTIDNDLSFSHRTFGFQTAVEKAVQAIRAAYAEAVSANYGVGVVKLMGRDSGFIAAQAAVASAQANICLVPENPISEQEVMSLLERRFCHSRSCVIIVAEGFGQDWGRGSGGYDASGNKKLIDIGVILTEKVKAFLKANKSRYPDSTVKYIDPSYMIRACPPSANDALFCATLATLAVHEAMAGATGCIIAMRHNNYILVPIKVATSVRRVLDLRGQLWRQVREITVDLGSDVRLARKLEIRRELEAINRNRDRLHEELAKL

| SMILES | activity, negative = inhibition [%] | Potency |
| --- | --- | --- |
| O=C(COc1ccc([N+](=O)[O-])cc1Cl)Nc1ccc2[nH]c(=O)[nH]c2c1 | -0.514 |  |
| COc1cc(C2C(N3C(=O)c4ccccc4C3=O)C(=O)N2c2ccc(C)c(C)c2)cc(OC)c1OC (stereo not given) | -1.29 |  |
| Cn1nc(C(F)(F)F)cc1-c1ccc(/C=C(\C#N)C(=O)c2cccc(C(F)(F)F)c2)s1 | -2.17 |  |
| O=c1ccc2c(-c3ccccc3S(=O)(=O)O)c3ccc(O)c(O)c3oc-2c1O |  | 2.39 µM (active) |
| CCCCN1C(=O)C(C)=C(C)C1OCCc1ccc(OC)c(OC)c1 (stereo not given) | -0.0022 |  |
| Cc1ccnc(NC(=O)c2ccc(Cl)c([N+](=O)[O-])c2)c1 | -21.5 |  |
| CC1CCN(C(=O)CN(c2ccc(Oc3ccccc3)cc2)S(C)(=O)=O)CC1 | -2.4 |  |
| Nc1nc(Nc2ccccc2F)nc(NC2CCCCC2)c1[N+](=O)[O-] | -7.16 |  |
| CN[C@H](C(=O)NC[C@H]1O[C@@H](n2cnc3c(N)ncnc32)[C@H](O)[C@@H]1O)[C@@H](C)OCc1ccccc1 | -2.64 |  |
| CC1CCC(N2CC(=O)N(Cc3ccc4c(c3)OCO4)C(c3ccc(F)cc3)C2=O)CC1 (stereo not given) | -0.311 |  |
| Cc1ccc(/C=C2/SC(=S)N(CCC(=O)NCCCN3CCOCC3)C2=O)cc1 | 2.57 |  |
| COC(=O)CN1C(=O)N/C(=C/c2ccc(OC)c(C)c2OC)C1=O | -0.685 |  |
| Nn1c(SCC(=O)Nc2ccc3c(c2)CCC3)nnc1C1CC1 | 2.26 |  |
| Cc1cc(NC(=O)COC(=O)/C=C/c2ccc(C)o2)no1 | 8.73 |  |
| COc1cccc(CNC(=O)C2CC(=O)N(C3CCCCCCC3)C2)c1 (stereo not given) | 1.34 |  |
| COC(=O)c1ccc(COc2ccc(/C=C/C(=O)c3ccc(OC)c(CSCC(=O)O)c3)cc2OC)cc1 |  | 4.78 µM (active) |
| O=C(NNS(=O)(=O)c1ccccc1)c1cnn(-c2ccc(Cl)cc2)c1C(F)(F)F | 0.989 |  |
| CCCN1C2CCCC1CC(NC(=O)NC13CC4CC(CC(C4)C1)C3)C2 (stereo not given) | -1.81 |  |
| N/C(=N\OC(=O)CCCC(=O)O)c1ncc(C(F)(F)F)cc1Cl | 0.924 |  |
| O=c1oc2ccccc2c(CNc2ccccc2)c1[N+](=O)[O-] | 1.56 |  |
| O=C(Nc1ccncc1)c1ccc([N+](=O)[O-])cc1Cl | -2.98 |  |
| CCOC(=O)N1CCN(C(=O)CN(C2CCCCC2)S(C)(=O)=O)CC1 | -3.12 |  |
| CC(CN1CCC(n2nccc2NC(=O)C2CCCC2)CC1)c1ccccc1 (stereo not given) | -20.9 |  |
| NS(=O)(=O)c1ccc(CCNC(=S)Nc2ccc(S(N)(=O)=O)cc2)cc1 | -9.91 |  |
| FC(F)(F)C1CCCN(c2nsc3ccccc23)C1 (stereo not given) |  | 6.75 µM (active) |

| SMILES | activity, negative = inhibition [%] | Potency |
| --- | --- | --- |
| CN(Cc1ccc(CNC[C@H]2O[C@@H](n3cnc4c(N)ncnc43)[C@H](O)[C@@H]2O)o1)S(C)(=O)=O | 0 |  |
| CCOc1cc(/C=N/n2cnnc2)c(Br)cc1O | -1.74 |  |
| Nc1[nH][nH]c(=O)c1N=Nc1ccc2c(c1)OCO2 | 2.23 |  |
| O=C(NC1CCN(Cc2ccccc2)CC1)c1cc(Br)c(Br)[nH]1 | -0.675 |  |
| Cc1cccn2c(CN(C)C3CCCc4ccccc43)c(C(=O)N3CCOCC3)nc12 (stereo not given) | 0.624 |  |
| O=C(c1ccccn1)c1ncc(C(F)(F)F)cc1Cl | -1.9 |  |
| N=C1/C(=C/c2cccn2-c2cccc([N+](=O)[O-])c2)C(=O)N=C2SC=CN12 | 3.77 |  |
| Cc1c(C)c(C)c2[nH]c(=S)[nH]c2c1C | 4.32 |  |
| Cc1c(Cl)cccc1NC(=O)Nc1ccc(C(=O)N2CCCC2)cc1 | -3.91 |  |
| CCN(CC)CCCSc1nc2ccccc2s1 | -6.96 |  |
| Nc1nc(SCc2ccc([N+](=O)[O-])cc2)c2ncn(C3OC(CO)C(O)C3O)c2n1 (stereo not given) |  | 12 µM (active) |
| Cc1ccnc(-n2sc3ccccc3c2=O)n1 |  | 7.57 µM (active) |
| COc1ccc(CCNC(=O)c2cnc(Cl)c(Cl)c2)cc1 | -9.9 |  |
| NCCN1CCN2C(=O)CN(C(=O)c3ccccc3)CC12 (stereo not given) | 0.907 |  |
| Cc1cc([N+](=O)[O-])nn1Cc1ccc(F)cc1 | -3.17 |  |
| COc1ccc(C)cc1NC(=O)CCS(=O)(=O)c1cccc2nonc12 | 0.301 |  |
| CCCc1nn(C)c2c(=O)[nH]c(-c3cc(S(N)(=O)=O)ccc3OCC)nc12 | 7.25 |  |
| COc1ccc(C(=O)OCC(=O)Nc2ccc3[nH]c(=O)[nH]c3c2)c(OC)c1OC |  | 21.3 µM (active) |
| Cc1cccc(CCNS(=O)(=O)c2ccc(S(=O)(=O)NC3CCCC3)cc2)c1 | 0.864 |  |
| COc1cccc(S(=O)(=O)NCc2ccc(C(=O)NCc3ccccn3)cc2)c1 | -1.83 |  |
| COc1cnc(SCc2ccc(Cl)c(Cl)c2)nc1Cl |  | 26.9 µM (active) |
| O=C(CN1C(=O)NC2(CCCC2)C1=O)Nc1ccc(F)c(F)c1F | -0.645 |  |
| Nc1nnc(SCC(=O)NC2CCCc3ccccc32)s1 (stereo not given) | -3.89 |  |
| C=CCn1c(C23CC4CC(CC(C4)C2)C3)n[nH]c1=S | -0.991 |  |
| Cc1cccc(N=C2NC(=O)CS2)c1C | 1.01 |  |
